Pf Dd2 growth – qHTS Primary assay for Inhibitors of Plasmodium falciparum Dd2 growth in vitro | P. falciparum Dd2 growth, SYBR Green, 72 h | Potency, µM (top dose mostly 28.9 µM), usual class: inhibitors | 120,000 tested, 4.3% active | AID 1347417, 2020; active means well fitted inhibition curve with a large enough effect; further: nearly all actives have a fitted effect of over 65% in size
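Infected erythrocytes (Dd2, 0.3% parasitemia, 2.5% hematocrit final) are added to compound in RPMI-1640/Albumax II medium, grown 72 h at 37C in low oxygen, then lysed with saponin/Triton-X containing SYBR Green and read by fluorescence.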
Hits are given with their value; 0 = inactive. This is one part of a sample in which hits are shown more often than they occur.

SMILES	Pf Dd2 growth
COc1ccc(CNC(=O)CCc2c(C)nc3cc(-c4ccc(OC)cc4OC)nn3c2C)cc1	11µM
O=C(Nc1cccc(C(F)(F)F)c1)O[C@@H]1CO[C@H]2[C@@H]1OC[C@@H]2NS(=O)(=O)c1cccc2cccnc12	0
COCCNC(=O)[C@@H]1CCC[C@@H](NC(=O)c2cncnc2)CN(C)C(=O)C1	0
Cc1ccc(C)c(NC(=O)CN(CCc2ccccc2)S(=O)(=O)c2ccccc2)c1	0
Cc1cccc(-c2nc3cc(C)ccc3cc2CN2CCN(CCCO)CC2)c1	0
COc1ccc2[nH]c3c(c2c1)CCN(C)C31CCN(C(=O)c2ccccc2F)CC1	0
CC1=C(C(=O)Nc2ccccc2)C(c2ccc(F)cc2)n2nc(SCc3cc(C)ccc3C)nc2N1 (centres undefined)	0
O=C(NCc1cccnc1)C1CCC(=O)N(Cc2cccc(C(F)(F)F)c2)C1 (centres undefined)	0
Cc1cn2nnc(C(=O)N3CCC(C(=O)NCc4ccccc4Cl)CC3)c2c(=O)[nH]1	0
CN(CC(N)=O)C(=O)[C@@H]1[C@@H](NC(=O)Nc2ccc(F)cc2F)CCN1C(=O)c1cccn1C	0
Cc1sc2c(c1C)c(=O)n(Cc1ccccc1)c(=O)n2CC(=O)N(C)c1ccccc1	0
CCc1cccc2c(C(CC(=O)NCCc3ccc(OC)c(OC)c3)c3cccc(OC)c3)c[nH]c12 (centres undefined)	0
COc1cccc(N2C(=O)NC(=NC3CCCC3)C23CCCN(CCC(C)C)C3)c1 (centres undefined)	12.6µM
CCn1c(SCC(=O)c2ccc([N+](=O)[O-])cc2)nnc1-c1ccc(Cl)cc1	0
CCOC(=O)c1[nH]c(C)c(CCC(=O)Nc2cc(C)ccc2OC)c1C	0
CN1CC2(CCN(C(=O)NCc3ccco3)CC2)CC(c2ccccc2)C1=O (centres undefined)	0
Cc1ccc2nc(Cl)c3cc(C(=O)N4CCCCC4C)sc3c2c1 (centres undefined)	0
CCOCc1nc(C2CCCN(C(=O)c3ccncc3)C2)no1 (centres undefined)	0
CNC(=O)[C@@H](c1ccccc1F)N1CCC[C@H]1C(=O)NC1CC1	0
C[S+](=O)([O-])N1Cc2ccccc2CC2(CCCN(CCc3ccccc3)C2)C1 (centres undefined)	0
CC(C)(C)OC(=O)N1CCC(c2c(C(=O)N3CCC(c4ccccc4)C3)cnn2-c2ccc(Cl)cc2)CC1 (centres undefined)	4.47µM
Cc1cnc(C(=O)N2CCCCCCNC(=O)[C@@H]3CCC[C@@H]32)cn1	0
CC1CCCN(c2c(S(=O)(=O)c3ccccc3)cnc3ccc(Cl)cc23)C1 (centres undefined)	0
COc1cccc(NC(=O)NC[C@H]2O[C@H](Cc3cc(-c4ccc(F)cc4)on3)CC[C@@H]2O)c1	0
Cc1ccc(CC(=O)NCCc2noc(C3CC3)n2)cc1	0
SMILES	Pf Dd2 growth
CCOc1ccccc1NC(=O)N1CC(C)Oc2ccc(Cl)cc21 (centres undefined)	0
Cc1cc(C)cc(NC(=O)N2CCC(OC3CCN(S(C)(=O)=O)CC3)CC2)c1	0
CN(C)c1ccc(CN2CCCC3(CC(c4cccc(C(F)(F)F)c4)=NO3)C2)cc1 (centres undefined)	0
CCC(C)(C)C(=O)N1C[C@@H](CO)[C@H](c2ccncc2)C1	0
O=C(NCc1ccco1)N1CC(c2noc(C3CCCN3CC3CC3)n2)C1 (centres undefined)	0
COc1ccc(NC(=O)c2c(NCc3cccs3)sc3c2CCC(C)C3)c(OC)c1 (centres undefined)	10µM
COc1ccc(CN(CC2CCCO2)C(=O)C2CCN(CC(N)=O)CC2)cc1 (centres undefined)	0
O=C(NCCc1cccnc1)c1cc2n(n1)CC(c1ccc(Br)cc1)OC2 (centres undefined)	0
COc1cccc(N2C(=O)NC(=NC3CCCCC3)C23CCN(C(=O)c2ccccc2)C3)c1 (centres undefined)	0
c1ccc(-c2ccc(CN3CCCC3)cc2)c(CN2CCOCC2)c1	8.91µM
COc1cccc(C(=O)c2sc(Nc3ccc(C)cc3C)c(S(=O)(=O)c3ccccc3)c2N)c1	10µM
Cc1cc(C)c2c(C)c(C(=O)N3CCC(c4nc5ccccc5s4)CC3)oc2c1	8.91µM
Cc1cn2nnc(C(=O)N3CCC(C(=O)NCc4cccc(Cl)c4)CC3)c2c(=O)[nH]1	4.5µM
COc1ccc(-c2cc3c(ccn3C)c(C(=O)NCc3c(C)cc(C)[nH]c3=O)n2)cc1	0
CC(=O)N1CCCC1c1nc(C2CN(C(=O)c3ccsc3)C2)no1 (centres undefined)	0
Cn1c(CNC(=O)Cn2nc3c(cc2=O)CCCCC3)nc2ccccc21	0
O=C(Cn1c2ncccc2c(=O)n1-c1ccccc1)Nc1ccc(F)c(F)c1	0
COc1cc(C)c2c(c1C)C[C@H](C(C)C(=O)N1CCN(CCO)CC1)CC2 (some centres undefined)	0
N[C@@H]1CC[C@H](C(=O)N2CCC(c3nccn3Cc3ccncc3)CC2)C1	0
CCCCn1cc(S(=O)(=O)c2ccc(OC)cc2)c(=O)c2cc(CC)ccc21	0
Cc1ccc(Nc2nnc(-c3ccc(C)c(S(=O)(=O)N4CCN(C)CC4)c3)c3ccccc23)cc1	7.94µM
Cc1ccc(CNC(=O)Cn2c3ncccc3c(=O)n2-c2ccccc2)cc1	0
CCc1nnc2n1N(C(C)=O)C(c1ccc(C(C)(C)C)cc1)=C(C(C)=O)S2	3.2µM
COc1cc(=O)n2c(c1C(=O)NCc1ccc(F)cc1)CCCC2	0
Cn1nc(C2CCNC2)c2c(C(=O)N3CCOCC3)cc(C3CC3)nc21 (centres undefined)	0
SMILES	Pf Dd2 growth
Cc1ccc(-c2cc(N3CCC(CNC(=O)c4ccc(=O)[nH]c4)CC3)n[nH]2)cc1	12.6µM
CCN(CC)C(=O)c1sc2c(c1C)c(=O)n(CCc1ccccc1)c(=O)n2Cc1ccc(F)cc1Cl	10µM
CCN(CC)Cc1cnc2c(C(=O)N3CCCCC3CCO)cnn2c1 (centres undefined)	0
COC[C@H]1CCCN1C(=O)C[C@@H]1O[C@H](CNC(=O)c2ccccc2)[C@@H](O)[C@H]1O	0
CCOC(=O)N1CCc2c(sc3c2c(=O)n(Cc2ccccc2)c(=O)n3CC(=O)Nc2ccc(F)cc2)C1	0
Cc1ccc(C(=O)N(Cc2ccco2)Cc2sccc2C)cc1	0
CCCCNC(=O)c1cn(C)c2ccc(S(=O)(=O)N3CCCC3)cc2c1=O	0
COC[C@@H]1CN(C(=O)c2cc(C)oc2C)C[C@H]1c1ccccn1	0
C=CCS(=O)(=O)N1CCCC(CCc2cccc(OC)c2)C1 (centres undefined)	0
C[S+](=O)([O-])N1CCCC2(C1)C(=NC1CCCC1)NC(=O)N2c1cc(F)cc(F)c1 (centres undefined)	0
COc1ccc(-c2c(C)c3ccc(O)c(CN4CCC(C)CC4)c3oc2=O)cc1OC	10µM
CNC(=O)Cn1nc(C(=O)N2CCCC(CO)(CC3CC3)C2)cc1C (centres undefined)	0
O=C(Cc1ccc(F)cc1)NCc1nnc2c(-c3nc(C4CC4)no3)cccn12	0
N#Cc1ccccc1S(=O)(=O)N[C@H]1CO[C@H]2[C@@H]1OC[C@H]2OC(=O)Nc1cccc(C(F)(F)F)c1	0
CCOc1ccc(C2c3[nH]c4ccccc4c3CCN2C(=O)Cc2cccc(OCC)c2OCC)cc1 (centres undefined)	11µM
